Three compounds from PubChem BioAssay (EPA / NIEHS) can be followed below.

Calls of active or inactive are those of the source. Rule for the calls: active = hit-call score of the fitted dose curve at least 0.9, where 1 is the maximum; inactive = score below 0.9.

Holding throughout (settings): mRNA level, 48 h; actives raise or lower the signal
Read-out in assay [1]: Cytochrome P450 (CYP2B6), CYP2B6 (gene 1555)
The assay is described as follows: LTEA_HepaRG_CYP2B6: Life Technologies and Expression Analysis (LTEA) Assay for Cytochrome P450 (CYP2B6) using HepaRG (AID 2283481). In short, it runs like this:
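Differentiated human HepaRG cells in serum-free induction medium, dosed in duplicate for 48 h over 8 half-log concentrations topping at 100 uM (0.5% DMSO). CYP2B6 mRNA measured by TaqMan qRT-PCR, normalized to ACTB, GAPDH, POLR2A; bidirectional fit versus DMSO.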

Read-out in assay [2]: Cytochrome P450 2C19 (Homo sapiens) (UniProt P33261)
The assay is described as follows: LTEA_HepaRG_CYP2C19: Life Technologies and Expression Analysis (LTEA) Assay for CYP2C19 using HepaRG (AID 2283482). In short, it runs like this: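 Differentiated HepaRG cells in serum-free induction medium exposed 48 h in duplicate, 8 concentrations from 100 uM by half-log steps in 0.5% DMSO. CYP2C19 mRNA measured by TaqMan qRT-PCR, normalized to ACTB, GAPDH, POLR2A. Bidirectional fit versus DMSO.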

Read-out in a further assay: CYP2C8 (gene 1558)
Description: LTEA_HepaRG_CYP2C8: Life Technologies and Expression Analysis (LTEA) Assay for CYP2C8 using HepaRG (AID 2283483). In short, it runs like this:
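This is a transcriptional endpoint in HepaRG cultures: 48 h exposure, highest concentration 100 uM. CYP2C8 mRNA is quantified by TaqMan qRT-PCR.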

Read-out in the next assay: CYP2C9 (gene 1559)
The assay is described as follows: LTEA_HepaRG_CYP2C9: Life Technologies and Expression Analysis (LTEA) Assay for CYP2C9 using HepaRG (AID 2283484). In short, it runs like this: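 Eight-point concentration-response (highest 100 uM, half-log dilutions) in HepaRG cells for 48 h; CYP2C9 expression by qRT-PCR normalized to ACTB, GAPDH, POLR2A. Bidirectional fit, DMSO baseline.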

Read-out in another assay: CYP2E1 (gene 1571)
Description: LTEA_HepaRG_CYP2E1: Life Technologies and Expression Analysis (LTEA) Assay for CYP2E1 using HepaRG (AID 2283485). The procedure, abridged: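 Assay uses 48 h exposure of HepaRG hepatic cells, eight concentrations to 100 uM. Expression of CYP2E1 is quantified by TaqMan qRT-PCR with ACTB, GAPDH and POLR2A normalization; curves fitted in both directions relative to vehicle.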

Read-out in the next assay: CYP4A11 (gene 1579)
Description: LTEA_HepaRG_CYP4A11: Life Technologies and Expression Analysis (LTEA) Assay for CYP4A11 using HepaRG (AID 2283486). In short, it runs like this: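 Differentiated HepaRG cells, 48 h after plating, exposed in duplicate for 48 h to 8 half-log concentrations up to 100 uM in 0.5% DMSO in serum-free induction medium. CYP4A11 mRNA measured by TaqMan qRT-PCR, normalized to ACTB, GAPDH and POLR2A.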

Read-out in assay [3]: Cytochrome P450 3A4 (Homo sapiens) (UniProt P08684)
Description: LTEA_HepaRG_CYP3A4: Life Technologies and Expression Analysis (LTEA) Assay for CYP3A4 using HepaRG (AID 2283487). The procedure, abridged: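 Differentiated HepaRG cells, plated 48 h, then dosed 48 h in serum-free induction medium with 0.5% DMSO, 8 half-log concentrations up to 100 uM, duplicate. CYP3A4 mRNA by qRT-PCR, normalized to ACTB/GAPDH/POLR2A; bidirectional fit versus DMSO.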

Read-out in assay [4]: DNA damage-inducible transcript 3 (DDIT3), DDIT3 (gene 1649)
Description: LTEA_HepaRG_DDIT3: Life Technologies and Expression Analysis (LTEA) Assay for DNA damage-inducible transcript 3 (DDIT3) using HepaRG (AID 2283488). The procedure, abridged:
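Eight-point concentration-response (100 uM highest, half-log dilutions) in HepaRG, 48 h, duplicate wells. Endpoint: qRT-PCR mRNA, normalized (ACTB, GAPDH, POLR2A), bidirectional fitting with DMSO as baseline.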

Read-out in assay [5]: Pro-epidermal growth factor (Homo sapiens) (UniProt P01133)
The assay is described as follows: LTEA_HepaRG_EGF: Life Technologies and Expression Analysis (LTEA) Assay for Epidermal growth factor (EGF) using HepaRG (AID 2283489). The procedure, abridged: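 HepaRG cells (~100,000/well, 48 h pre-culture) exposed in duplicate for 48 h in serum-free induction medium to 8 half-log concentrations up to 100 uM in 0.5% DMSO. EGF mRNA by qRT-PCR, normalized to ACTB/GAPDH/POLR2A; bidirectional fit versus DMSO.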

Read-out in assay [6]: Early growth response protein 1 (EGR1) transcription factor, EGR1 (gene 1958)
Description: LTEA_HepaRG_EGR1: Life Technologies and Expression Analysis (LTEA) Assay for Early growth response protein 1 (EGR1) transcription factor using HepaRG (AID 2283490). In short, it runs like this: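 EGR1 expression change in human HepaRG after 48 h chemical exposure, assessed by housekeeping-normalized qRT-PCR; concentration-response up to 100 uM, fitted in both directions against DMSO controls.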

Read-out in assay [7]: Cytochrome P450 3A7 (Homo sapiens) (UniProt P24462)
Description: LTEA_HepaRG_CYP3A7: Life Technologies and Expression Analysis (LTEA) Assay for CYP3A7 using HepaRG (AID 2283492). The procedure, abridged: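 Differentiated HepaRG cells in serum-free induction medium exposed 48 h in duplicate to 8-point half-log series from 100 uM top in 0.5% DMSO. CYP3A7 mRNA by qRT-PCR, normalized to ACTB/GAPDH/POLR2A, bidirectional fit versus DMSO.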

Read-out in assay [8]: Fatty Acid-Binding Protein 1 (FABP1), FABP1 (gene 2168)
Description: LTEA_HepaRG_FABP1: Life Technologies and Expression Analysis (LTEA) Assay for Fatty Acid-Binding Protein 1 (FABP1) using HepaRG (AID 2283494). In short, it runs like this:
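Values reflect bidirectional concentration-response fitting of FABP1 mRNA change against 0.5% DMSO controls. Human HepaRG cultures received eight half-log doses (top 100 uM) for 48 h; expression quantified by TaqMan qRT-PCR with housekeeping-gene normalization.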

Read-out in assay [9]: Cytochrome P450 4A22 (Homo sapiens) (UniProt Q5TCH4)
Description: LTEA_HepaRG_CYP4A22: Life Technologies and Expression Analysis (LTEA) Assay for Cytochrome P450 4A22 (CYP4A22) using HepaRG (AID 2283495). The procedure, abridged: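 Differentiated HepaRG cells in serum-free induction medium exposed 48 h in duplicate to eight half-log concentrations up to 100 uM in 0.5% DMSO. CYP4A22 mRNA quantified by TaqMan qRT-PCR, normalized to ACTB, GAPDH and POLR2A; bidirectional fit versus DMSO.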

Read-out in assay [10]: Cytochrome P450 7A1 (Homo sapiens) (UniProt P22680)
Description: LTEA_HepaRG_CYP7A1: Life Technologies and Expression Analysis (LTEA) Assay for Cytochrome P450 7A1 (CYP7A1) using HepaRG (AID 2283496). The procedure, abridged:
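Using 0.5% DMSO as vehicle and baseline, chemicals were tested in duplicate over an 8-point range from 100 uM on HepaRG cells for 48 h; qRT-PCR signals were normalised to ACTB, GAPDH and POLR2A.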

Read-out in assay [11]: Glutathione S-Transferase (GSTA2), GSTA2 (gene 2939)
Description: LTEA_HepaRG_GSTA2: Life Technologies and Expression Analysis (LTEA) Assay for Glutathione S-Transferase (GSTA2) using HepaRG (AID 2283497). In short, it runs like this:
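Oxidative-stress marker GSTA2 is quantified by TaqMan qRT-PCR in HepaRG cultures treated 48 h across an eight-point range to 100 uM. Expression is normalized to endogenous controls and compared with 0.5% DMSO vehicle.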

Read-out in assay [12]: Glutamate-cysteine ligase catalytic (GCLC), GCLC (gene 2729)
Description: LTEA_HepaRG_GCLC: Life Technologies and Expression Analysis (LTEA) Assay for Glutamate-cysteine ligase catalytic (GCLC) using HepaRG (AID 2283498). The procedure, abridged:
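Oxidative-stress marker GCLC is measured as mRNA change in human HepaRG liver cells after 48 h chemical treatment in 0.5% DMSO, eight concentrations from 100 uM. Activity is fitted bidirectionally against vehicle.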

Read-out in assay [13]: growth arrest and DNA damage 45 (GADD45G), GADD45G (gene 10912)
The assay is described as follows: LTEA_HepaRG_GADD45G: Life Technologies and Expression Analysis (LTEA) Assay for growth arrest and DNA damage 45 (GADD45G) using HepaRG (AID 2283499). In short, it runs like this: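 Differentiated human HepaRG cells, 48 h post-plating, exposed 48 h in serum-free induction medium to 8 half-log concentrations (top 100 uM, 0.5% DMSO) in duplicate. GADD45G mRNA measured by Fluidigm TaqMan qRT-PCR, normalized to ACTB, GAPDH, POLR2A; bidirectional fit versus DMSO.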

Read-out in assay [14]: Glutamate-cysteine ligase regulatory (GCLM), GCLM (gene 2730)
The assay is described as follows: LTEA_HepaRG_GCLM: Life Technologies and Expression Analysis (LTEA) Assay for Glutamate-cysteine ligase regulatory (GCLM) using HepaRG (AID 2283500). In short, it runs like this:
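In this multiplexed HepaRG gene-expression assay, GCLM mRNA change after 48 h treatment (8 concentrations, max 100 uM) was scored against DMSO by bidirectional curve fitting.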

Read-out in assay [15]: Ezrin (EZR), EZR (gene 7430)
The assay is described as follows: LTEA_HepaRG_EZR: Life Technologies and Expression Analysis (LTEA) Assay for Ezrin (EZR) using HepaRG (AID 2283491). The procedure, abridged: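 EZR transcript levels came from Fluidigm qRT-PCR and were normalized to three housekeeping genes after 48 h chemical exposure of HepaRG cells. Dosing used an 8-point half-log series with a 100 uM top concentration in 0.5% DMSO, tested in duplicate; both directions were fitted versus vehicle.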

Cytochrome P450 2C19 (Homo sapiens), sequence (P33261 whole entry, looked up): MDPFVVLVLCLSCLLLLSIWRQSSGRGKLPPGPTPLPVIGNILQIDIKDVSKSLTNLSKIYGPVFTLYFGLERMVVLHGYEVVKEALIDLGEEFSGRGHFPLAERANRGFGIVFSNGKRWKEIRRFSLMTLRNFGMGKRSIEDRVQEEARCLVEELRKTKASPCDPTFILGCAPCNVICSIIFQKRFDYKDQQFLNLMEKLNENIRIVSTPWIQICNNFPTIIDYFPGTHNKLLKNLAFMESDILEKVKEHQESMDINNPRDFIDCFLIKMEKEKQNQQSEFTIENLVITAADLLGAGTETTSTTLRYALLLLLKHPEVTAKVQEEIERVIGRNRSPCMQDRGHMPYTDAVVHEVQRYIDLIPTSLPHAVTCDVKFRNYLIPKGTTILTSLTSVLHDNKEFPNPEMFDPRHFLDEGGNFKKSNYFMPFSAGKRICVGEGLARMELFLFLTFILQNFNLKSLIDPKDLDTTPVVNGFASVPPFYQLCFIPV
Cytochrome P450 3A4 (Homo sapiens), sequence (P08684 whole entry, looked up): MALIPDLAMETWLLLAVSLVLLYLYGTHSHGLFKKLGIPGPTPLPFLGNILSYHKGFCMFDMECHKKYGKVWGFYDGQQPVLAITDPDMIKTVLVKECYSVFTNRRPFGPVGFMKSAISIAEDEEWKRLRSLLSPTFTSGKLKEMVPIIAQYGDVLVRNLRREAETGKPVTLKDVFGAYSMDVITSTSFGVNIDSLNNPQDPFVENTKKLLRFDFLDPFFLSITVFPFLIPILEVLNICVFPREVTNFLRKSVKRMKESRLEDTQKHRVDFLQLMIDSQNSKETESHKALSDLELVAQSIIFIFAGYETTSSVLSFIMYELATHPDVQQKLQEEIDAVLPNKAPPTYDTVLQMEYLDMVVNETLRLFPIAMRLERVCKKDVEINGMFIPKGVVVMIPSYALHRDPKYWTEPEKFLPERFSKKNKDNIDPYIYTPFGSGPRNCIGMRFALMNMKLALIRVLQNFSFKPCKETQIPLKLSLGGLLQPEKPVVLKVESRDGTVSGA
Cytochrome P450 3A7 (Homo sapiens), sequence (P24462 whole entry, looked up): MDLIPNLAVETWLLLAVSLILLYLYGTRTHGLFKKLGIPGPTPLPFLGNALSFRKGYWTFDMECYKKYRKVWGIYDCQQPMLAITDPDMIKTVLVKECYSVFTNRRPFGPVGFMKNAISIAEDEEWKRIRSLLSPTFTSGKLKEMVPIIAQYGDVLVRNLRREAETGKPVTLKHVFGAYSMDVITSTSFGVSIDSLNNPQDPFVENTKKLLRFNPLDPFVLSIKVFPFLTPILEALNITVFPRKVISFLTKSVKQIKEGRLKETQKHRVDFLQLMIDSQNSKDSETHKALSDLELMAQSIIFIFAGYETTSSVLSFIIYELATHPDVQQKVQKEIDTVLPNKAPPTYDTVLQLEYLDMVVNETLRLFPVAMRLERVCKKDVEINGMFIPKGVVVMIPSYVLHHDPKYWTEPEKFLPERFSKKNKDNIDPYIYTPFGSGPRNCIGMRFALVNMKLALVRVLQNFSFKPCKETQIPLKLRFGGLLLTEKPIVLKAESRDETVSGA

In the case of `COc1cc(C=O)cc2c1[C@H](COC(N)=O)[C@]1(OC(C)=O)ON2C[C@H]2[C@@H]1N2C(C)=O`, the AC50 was 73.4 µM (active) in assay [1]; 0.804 µM (active) in [2]; 0.5 µM (active) with CYP2C8 (gene 1558); 24.2 µM (active) in the assay with CYP2C9 (gene 1559); 0.5 µM (active) in the assay with CYP4A11 (gene 1579); 15.8 µM (active) in [4]. Moreover, the AC50 in assay [6] was 88.8 µM (active); in assay [8], 0.701 µM (active); in assay [9], 0.0669 µM (active); in assay [10], 0.417 µM (active); in [11], 1.06 µM (active); in assay [12], 0.312 µM (active). The AC50 in [13] was 21.8 µM (active). For the same compound, the compound was called inactive (in the assay with CYP2E1 (gene 1571); in assay [3]; in assay [5]; in assay [7]; in [14]).
As to `Clc1ccc(Cl)c(Cl)c1`, the outcome (in [1]; in assay [2]; in the assay with CYP2C8 (gene 1558); with CYP2C9 (gene 1559); in the assay with CYP4A11 (gene 1579); in assay [3]) was inactive. Moreover, the compound was classed as inactive in assay [5], in assay [6], in [7], in assay [8], in assay [9] and in assay [13]. Besides, the AC50 with CYP2E1 (gene 1571) was 50 µM (active); in assay [4], 9.92 µM (active); in [10] it was 50 µM (active); in [11] it was 84 µM (active); in assay [12], 9.92 µM (active).
In the case of `Clc1ccc(C(c2ccc(Cl)cc2)C(Cl)(Cl)Cl)cc1`, the AC50 is 1.14 µM (active) in assay [1]; 2.78 µM (active) in assay [2]; 12.5 µM (active) in the assay with CYP2C8 (gene 1558); 0.549 µM (active) with CYP2C9 (gene 1559); 50 µM (active) with CYP2E1 (gene 1571); 50 µM (active) in the assay with CYP4A11 (gene 1579). Also, the AC50 is 50 µM (active) in [4]; 50 µM (active) in assay [15]; 50 µM (active) in assay [8]; 50 µM (active) in assay [9]; 16.7 µM (active) in assay [13]. The compound was called inactive in assay [5], in assay [6], in [10], in [11] and in [12].
